The supplement of paper PMC11732987, “Enantioselective OTUD7B fragment discovery through chemoproteomics screening and high-throughput optimisation” (Communications Chemistry, 2025)

What was measured:
Experiment in all cases: log2 ratio of Biotin-Ahx-Ub-VS probe labelling (compound/DMSO); higher = less target engagement, active = hit call of the paper (q ≤ 0.05, log2 ratio ≤ -1)
Settings in all cases: treatment time: 3 h
[1] = compound: CCC1N(CCc2sccc12)C(=O)CCl
How it was run: (§1)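 HEK293T lysate (495 µg per sample, in Tris/CHAPS/IGEPAL buffer with protease inhibitors) was exposed in triplicate to compound at 50 or 200 µM, or to DMSO, for 3 h, then to Biotin-Ahx-Ub-VS (0.5 µM final) for 1 h. The labelled DUBs were enriched on NeutrAvidin, digested with LysC and trypsin, and analysed by diaPASEF LC-MS/MS. Average base-two log ratios of compound over DMSO came from median-normalised label-free quantities by unpaired t-test. Only proteins with at least 2 unique peptides were used.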

[2] = compound: CN1c2ccccc2C(CS1(=O)=O)NC(=O)CCl
How it was run: as §1

[3] = compound: Cl.ClCC(=O)N1CCc2ncncc2C1
How it was run: as §1

[4] = compound: Cl.Cn1ncc2C(CCCc12)NC(=O)CCl
How it was run: as §1

[5] = compound: ClCC(=O)NC1CCOc2ccccc12
How it was run: as §1

[6] = compound: ClCC(=O)NC1CCCc2ccccc12
How it was run: (§2)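 Values are average ratios of compound to vehicle from an unpaired t-test, limited to proteins with at least two unique peptides. HEK293T lysate (495 µg per sample, in Tris/CHAPS/IGEPAL buffer with protease inhibitors) was exposed in triplicate to a concentration series of compound or to vehicle for 3 h, then to Biotin-Ahx-Ub-VS at 0.5 µM final for 1 h. Labelled deubiquitinases were enriched on NeutrAvidin, digested with LysC and trypsin, and analysed by diaPASEF LC-MS/MS. Ratios are given on a log2 scale from Spectronaut label-free protein quantities normalised to the global median.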

[7] = compound: ClCC(=O)N[C@@H]1CCCc2ccccc12
How it was run: as §2

[8] = compound: ClCC(=O)N[C@H]1CCCc2ccccc12
How it was run: as §2

[9] = compound: CCC1N(CCc2cc(OC)c(Cl)cc12)C(=O)CCl
How it was run: as §1

[10] = compound: CCCC1N(CCc2cc(OC)c(OC)cc12)C(=O)CCl
How it was run: as §1

[11] = compound: CN(Cc1cccc(Br)c1)C(=O)CCl
How it was run: as §1

[12] = compound: CN(Cc1cccc(OCc2ccccc2C)c1)C(=O)CCl
How it was run: as §1

[13] = compound: CN(Cc1ccccc1)C(=O)CCl
How it was run: as §1

[14] = compound: COc1ccc(CN(C)C(=O)CCl)cc1
How it was run: as §1

[15] = compound: COc1cccc(CN(CCCc2ccccc2)C(=O)CCl)c1
How it was run: as §1

[16] = compound: ClCC(=O)N1CCc2cc(Cl)c(Cl)cc2C1
How it was run: as §1

[17] = compound: ClCC(=O)N1CCc2nc(ncc2C1)-c1ccccc1
How it was run: as §1

[18] = compound: ClCC(=O)N1CCc2nocc2C1
How it was run: as §1

[19] = compound: ClCC(=O)N1CCc2scc(Br)c2C1
How it was run: as §1

[20] = compound: ClCC(=O)NC(C1CCCC1)c1cccs1
How it was run: as §1

Measured: log2 ratio of Biotin-Ahx-Ub-VS probe labelling

USP7 (UniProt Q93009)
UniProt Q93009, sequence (Q93009 whole entry, looked up): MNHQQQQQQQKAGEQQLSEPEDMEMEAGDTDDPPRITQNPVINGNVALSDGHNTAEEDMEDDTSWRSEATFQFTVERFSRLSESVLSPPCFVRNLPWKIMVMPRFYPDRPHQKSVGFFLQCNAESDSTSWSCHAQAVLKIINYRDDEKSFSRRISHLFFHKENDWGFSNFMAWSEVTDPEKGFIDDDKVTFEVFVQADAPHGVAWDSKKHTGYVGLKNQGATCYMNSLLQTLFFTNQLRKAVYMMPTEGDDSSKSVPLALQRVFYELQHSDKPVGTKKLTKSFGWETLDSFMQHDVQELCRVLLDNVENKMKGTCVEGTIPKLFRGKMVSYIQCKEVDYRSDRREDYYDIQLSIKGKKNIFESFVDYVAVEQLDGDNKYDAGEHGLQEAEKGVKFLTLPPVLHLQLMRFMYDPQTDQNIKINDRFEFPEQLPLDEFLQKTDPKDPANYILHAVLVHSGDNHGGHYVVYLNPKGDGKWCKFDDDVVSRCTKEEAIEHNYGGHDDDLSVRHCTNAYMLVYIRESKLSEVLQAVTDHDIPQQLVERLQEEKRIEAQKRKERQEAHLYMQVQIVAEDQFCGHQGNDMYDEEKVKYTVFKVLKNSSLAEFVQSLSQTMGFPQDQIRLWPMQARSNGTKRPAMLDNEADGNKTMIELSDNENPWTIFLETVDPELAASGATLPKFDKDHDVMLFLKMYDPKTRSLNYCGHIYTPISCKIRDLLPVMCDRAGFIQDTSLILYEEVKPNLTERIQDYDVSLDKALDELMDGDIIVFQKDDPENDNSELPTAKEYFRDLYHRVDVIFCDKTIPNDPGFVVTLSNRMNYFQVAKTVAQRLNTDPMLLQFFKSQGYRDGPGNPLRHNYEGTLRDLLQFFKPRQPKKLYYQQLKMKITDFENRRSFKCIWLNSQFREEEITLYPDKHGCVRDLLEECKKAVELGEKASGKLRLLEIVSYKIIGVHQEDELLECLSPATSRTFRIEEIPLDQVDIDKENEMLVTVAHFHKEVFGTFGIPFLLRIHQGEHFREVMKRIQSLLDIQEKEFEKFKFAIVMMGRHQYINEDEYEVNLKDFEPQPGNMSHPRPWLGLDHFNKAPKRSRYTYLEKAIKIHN
inactive: [1]; compound concentration: 50uM -0.421 | [2]; compound concentration: 50uM -0.133 | [2]; compound concentration: 200uM -0.121 | [3]; compound concentration: 50uM -0.0285 | [3]; compound concentration: 200uM -0.558 | [4]; compound concentration: 50uM 0.09 | [4]; compound concentration: 200uM -0.0475 | [5]; compound concentration: 50uM -0.0159 | [5]; compound concentration: 200uM -0.18 | [6]; compound concentration: 0.78uM -0.0291 | [6]; compound concentration: 1.56uM 0.0294 | [6]; compound concentration: 3.13uM -0.0887 | [6]; compound concentration: 6.25uM -0.0846 | [6]; compound concentration: 12.5uM -0.0893 | [6]; compound concentration: 25uM -0.157 | [6]; compound concentration: 50uM -0.0846 | [6]; compound concentration: 100uM -0.00996 | [6]; compound concentration: 200uM -0.173 | [7]; compound concentration: 0.78uM -0.245 | [7]; compound concentration: 1.56uM -0.104 | [7]; compound concentration: 3.13uM -0.126 | [7]; compound concentration: 6.25uM -0.0886 | [7]; compound concentration: 12.5uM -0.122 | [7]; compound concentration: 25uM -0.125 | [7]; compound concentration: 50uM -0.161 | [7]; compound concentration: 100uM -0.145 | [7]; compound concentration: 200uM -0.261 | [8]; compound concentration: 0.78uM -0.0919 | [8]; compound concentration: 1.56uM -0.155 | [8]; compound concentration: 3.13uM -0.109 | [8]; compound concentration: 6.25uM 0.00463 | [8]; compound concentration: 12.5uM -0.0828 | [8]; compound concentration: 25uM -0.0804 | [8]; compound concentration: 50uM -0.017 | [8]; compound concentration: 100uM -0.124 | [8]; compound concentration: 200uM -0.255 | [9]; compound concentration: 50uM -0.321 | [10]; compound concentration: 50uM -0.397 | [11]; compound concentration: 50uM -0.88 | [12]; compound concentration: 50uM -0.769 | [13]; compound concentration: 50uM -0.517 | [14]; compound concentration: 50uM -0.358 | [15]; compound concentration: 50uM -0.387 | [17]; compound concentration: 50uM -0.461 | [18]; compound concentration: 50uM -0.316 | [18]; compound concentration: 200uM -0.618 | [19]; compound concentration: 50uM -0.698 | [20]; compound concentration: 50uM 0.0363 | [20]; compound concentration: 200uM -0.1
active: [1]; compound concentration: 200uM -1.24 | [9]; compound concentration: 200uM -1.17 | [10]; compound concentration: 200uM -1.18 | [11]; compound concentration: 200uM -1.84 | [12]; compound concentration: 200uM -1.62 | [13]; compound concentration: 200uM -1.2 | [14]; compound concentration: 200uM -1.04 | [15]; compound concentration: 200uM -1.22 | [16]; compound concentration: 50uM -1.57 | [16]; compound concentration: 200uM -2.52 | [17]; compound concentration: 200uM -1.58 | [19]; compound concentration: 200uM -2.08

USP46 (UniProt P62068)
UniProt P62068, sequence (P62068 whole entry): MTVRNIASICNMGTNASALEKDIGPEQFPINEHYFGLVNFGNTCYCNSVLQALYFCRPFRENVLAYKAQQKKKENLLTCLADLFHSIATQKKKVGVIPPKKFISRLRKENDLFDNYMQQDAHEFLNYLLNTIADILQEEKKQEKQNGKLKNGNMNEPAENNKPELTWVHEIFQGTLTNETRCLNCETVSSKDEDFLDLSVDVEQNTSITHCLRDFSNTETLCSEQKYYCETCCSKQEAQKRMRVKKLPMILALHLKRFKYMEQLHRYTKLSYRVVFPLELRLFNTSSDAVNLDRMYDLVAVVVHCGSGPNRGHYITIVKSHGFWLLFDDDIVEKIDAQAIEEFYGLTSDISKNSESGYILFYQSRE
inactive: [1]; compound concentration: 50uM 0.00875 | [1]; compound concentration: 200uM -0.386 | [2]; compound concentration: 50uM -0.283 | [2]; compound concentration: 200uM -0.392 | [3]; compound concentration: 50uM -0.496 | [3]; compound concentration: 200uM -0.363 | [4]; compound concentration: 50uM 0.0697 | [4]; compound concentration: 200uM -0.0122 | [5]; compound concentration: 50uM -0.118 | [5]; compound concentration: 200uM -0.18 | [6]; compound concentration: 0.78uM -0.00158 | [6]; compound concentration: 1.56uM -0.0881 | [6]; compound concentration: 3.13uM -0.475 | [6]; compound concentration: 6.25uM -0.276 | [6]; compound concentration: 12.5uM -0.393 | [6]; compound concentration: 25uM -0.421 | [6]; compound concentration: 50uM -0.311 | [6]; compound concentration: 100uM 0.116 | [6]; compound concentration: 200uM -0.326 | [7]; compound concentration: 0.78uM -0.158 | [7]; compound concentration: 1.56uM -0.00787 | [7]; compound concentration: 3.13uM 0.116 | [7]; compound concentration: 6.25uM 0.0618 | [7]; compound concentration: 12.5uM 0.00378 | [7]; compound concentration: 25uM -0.153 | [7]; compound concentration: 50uM -0.14 | [7]; compound concentration: 100uM -0.166 | [7]; compound concentration: 200uM -0.243 | [8]; compound concentration: 0.78uM 0.11 | [8]; compound concentration: 1.56uM -0.348 | [8]; compound concentration: 3.13uM -0.0607 | [8]; compound concentration: 6.25uM -0.153 | [8]; compound concentration: 12.5uM 0.0225 | [8]; compound concentration: 25uM -0.138 | [8]; compound concentration: 50uM 0.0154 | [8]; compound concentration: 100uM -0.107 | [8]; compound concentration: 200uM -0.288 | [9]; compound concentration: 50uM -0.0362 | [10]; compound concentration: 50uM -0.446 | [10]; compound concentration: 200uM -0.735 | [11]; compound concentration: 50uM -0.406 | [11]; compound concentration: 200uM -0.773 | [12]; compound concentration: 50uM -0.515 | [12]; compound concentration: 200uM -0.89 | [13]; compound concentration: 50uM -0.252 | [14]; compound concentration: 50uM -0.0785 | [14]; compound concentration: 200uM -0.634 | [15]; compound concentration: 50uM -0.32 | [16]; compound concentration: 50uM -0.575 | [17]; compound concentration: 50uM 0.0166 | [18]; compound concentration: 50uM -0.22 | [18]; compound concentration: 200uM -0.641 | [19]; compound concentration: 50uM -0.291 | [20]; compound concentration: 50uM 0.0547 | [20]; compound concentration: 200uM -0.255
active: [9]; compound concentration: 200uM -1.5 | [13]; compound concentration: 200uM -1.01 | [15]; compound concentration: 200uM -1.33 | [16]; compound concentration: 200uM -2.77 | [17]; compound concentration: 200uM -1.12 | [19]; compound concentration: 200uM -1.43

USP16 (UniProt Q9Y5T5)
UniProt Q9Y5T5, sequence (Q9Y5T5 whole entry, looked up): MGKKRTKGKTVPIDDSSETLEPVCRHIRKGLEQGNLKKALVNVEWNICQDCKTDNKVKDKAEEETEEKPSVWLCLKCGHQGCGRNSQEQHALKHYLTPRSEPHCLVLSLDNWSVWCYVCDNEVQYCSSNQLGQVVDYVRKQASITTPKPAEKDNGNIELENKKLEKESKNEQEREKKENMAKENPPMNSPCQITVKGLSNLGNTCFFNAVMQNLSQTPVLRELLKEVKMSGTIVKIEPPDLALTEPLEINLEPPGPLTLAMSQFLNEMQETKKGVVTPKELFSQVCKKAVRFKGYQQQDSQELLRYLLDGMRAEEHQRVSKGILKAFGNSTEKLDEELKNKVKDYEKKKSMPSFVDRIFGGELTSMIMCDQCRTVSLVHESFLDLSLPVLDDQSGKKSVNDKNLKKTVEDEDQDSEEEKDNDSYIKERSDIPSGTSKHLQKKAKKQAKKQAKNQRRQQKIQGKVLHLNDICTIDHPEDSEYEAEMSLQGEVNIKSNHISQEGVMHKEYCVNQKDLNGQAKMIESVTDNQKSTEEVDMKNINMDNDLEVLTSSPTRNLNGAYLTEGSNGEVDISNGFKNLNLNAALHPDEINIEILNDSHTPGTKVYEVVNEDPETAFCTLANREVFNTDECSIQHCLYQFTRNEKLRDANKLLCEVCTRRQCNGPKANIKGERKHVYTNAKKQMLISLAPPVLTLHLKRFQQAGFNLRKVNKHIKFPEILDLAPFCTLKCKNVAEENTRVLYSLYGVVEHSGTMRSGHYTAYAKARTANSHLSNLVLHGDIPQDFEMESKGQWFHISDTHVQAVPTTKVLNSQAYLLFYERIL
active: [11]; compound concentration: 200uM -1.27 | [17]; compound concentration: 200uM -1.62
inactive: [1]; compound concentration: 50uM -0.0823 | [1]; compound concentration: 200uM -0.556 | [2]; compound concentration: 50uM -0.113 | [2]; compound concentration: 200uM -0.275 | [3]; compound concentration: 50uM 0.0401 | [3]; compound concentration: 200uM -0.748 | [4]; compound concentration: 50uM -0.209 | [4]; compound concentration: 200uM -0.00919 | [5]; compound concentration: 50uM -0.0288 | [5]; compound concentration: 200uM -0.558 | [6]; compound concentration: 0.78uM -0.182 | [6]; compound concentration: 1.56uM -0.165 | [6]; compound concentration: 3.13uM -0.0224 | [6]; compound concentration: 6.25uM -0.111 | [6]; compound concentration: 12.5uM -0.299 | [6]; compound concentration: 25uM -0.0714 | [6]; compound concentration: 50uM -0.0894 | [6]; compound concentration: 100uM -0.233 | [6]; compound concentration: 200uM -0.491 | [7]; compound concentration: 0.78uM -0.0997 | [7]; compound concentration: 1.56uM -0.0515 | [7]; compound concentration: 3.13uM -0.248 | [7]; compound concentration: 6.25uM -0.0769 | [7]; compound concentration: 12.5uM -0.00208 | [7]; compound concentration: 25uM -0.0915 | [7]; compound concentration: 50uM -0.387 | [7]; compound concentration: 100uM -0.167 | [7]; compound concentration: 200uM -0.479 | [8]; compound concentration: 0.78uM -0.177 | [8]; compound concentration: 1.56uM -0.318 | [8]; compound concentration: 3.13uM 0.0709 | [8]; compound concentration: 6.25uM -0.00683 | [8]; compound concentration: 12.5uM -0.0549 | [8]; compound concentration: 25uM 0.0133 | [8]; compound concentration: 50uM 0.0578 | [8]; compound concentration: 100uM -0.181 | [8]; compound concentration: 200uM -0.253 | [9]; compound concentration: 50uM -0.285 | [9]; compound concentration: 200uM -0.652 | [10]; compound concentration: 50uM -0.265 | [10]; compound concentration: 200uM -0.972 | [11]; compound concentration: 50uM -0.307 | [12]; compound concentration: 50uM -0.495 | [12]; compound concentration: 200uM -0.496 | [13]; compound concentration: 50uM -0.434 | [13]; compound concentration: 200uM -0.669 | [14]; compound concentration: 50uM -0.00981 | [14]; compound concentration: 200uM -0.105 | [15]; compound concentration: 50uM -0.312 | [15]; compound concentration: 200uM -0.936 | [16]; compound concentration: 50uM -0.694 | [16]; compound concentration: 200uM -0.189 | [17]; compound concentration: 50uM -0.0935 | [18]; compound concentration: 50uM -0.0383 | [18]; compound concentration: 200uM -0.326 | [19]; compound concentration: 50uM -0.507 | [19]; compound concentration: 200uM 0.00388 | [20]; compound concentration: 50uM -0.325 | [20]; compound concentration: 200uM -0.246
